The source made the active and inactive calls. The calls were made as follows: active = hit-call score of the fitted dose curve at least 0.9, where 1 is the maximum; inactive = score below 0.9.
Test: ATG_PBREM_CIS: Attagene CIS-FACTORIAL HepG2 Assay for human Phenobarbital-responsive Enhancer Module (PBREM) (AID 2282955)
Details: HepG2 PBREM cis-reporter, Attagene multiplexed transcription; actives raise or lower the signal
How it was run: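 Reporter mRNA read by RT-PCR, 6-FAM primer extension, HpaI digestion and capillary electrophoresis. Transfected HepG2 cells, 24 h compound exposure. Gain or loss of signal fitted bidirectionally relative to DMSO baseline.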

outcome, inactive:
CCCCCCc1ccc(N)cc1, COc1cccc(O)c1, FC(F)(F)C1(F)C(F)(F)C(F)(F)C(F)(F)C1(F)F, C=CC(=O)OCCC(F)(F)C(F)(F)C(F)(F)C(F)(F)C(F)(F)C(F)(F)C(F)(F)C(F)(F)F, CCCCCc1ccc(O)cc1, O=C1OC(=O)c2cc(-c3ccc4c(c3)C(=O)OC4=O)ccc21, FC(F)(F)C(F)(F)C(F)(F)C(F)(F)I, OCCN1CN(CCO)CN(CCO)C1, Oc1c(Cl)cc(Cl)cc1Sc1cc(Cl)cc(Cl)c1O, COc1cc([N+](=O)[O-])ccc1N, CC(C)(c1ccc(Oc2ccc(N)cc2)cc1)c1ccc(Oc2ccc(N)cc2)cc1, CCCC=O, CCCCCCCCC(C)=O, NC(C(F)(F)F)C(F)(F)F, Cc1ccc(C)c(S(=O)(=O)O)c1

Reference: PubChem BioAssay (EPA / NIEHS)
